The text below walks through data of article PMC7862700, “An all-to-all approach to the identification of sequence-specific readers for epigenetic DNA modifications on cytosine”.

What all share (assay): DAPPL (digital affinity profiling via proximity ligation, sequencing); 10 mM Tris-HCl pH 7.5, 50 mM NaCl, 1 mM DTT, 4% glycerol, room temperature, 30 min; GST-TFs on glutathione beads, 16-mer random dsDNA library, 0.1% formaldehyde crosslink after washing; high values mean tight binding
The target in one assay is T1, FEV (Homo sapiens, UniProt Q99581 1-238).
T1 sequence: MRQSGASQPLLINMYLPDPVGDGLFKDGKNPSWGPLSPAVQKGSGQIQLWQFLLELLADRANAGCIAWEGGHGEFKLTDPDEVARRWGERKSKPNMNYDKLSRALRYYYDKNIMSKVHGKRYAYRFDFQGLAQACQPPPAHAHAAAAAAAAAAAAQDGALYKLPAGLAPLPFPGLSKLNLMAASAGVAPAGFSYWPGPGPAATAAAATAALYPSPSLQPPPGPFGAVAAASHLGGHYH
Conditions: protein: recombinant; tags: N-terminal GST; dsDNA, one strand shown. In short, it runs like this:
(§1)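 Human transcription factors carrying a GST fusion were produced in yeast, bound to glutathione beads, tagged with DNA barcodes and pooled together with a tag-only sample. Each pool was held with 200 nmole of a random double-stranded 16-mer DNA library in Tris/NaCl/DTT/glycerol buffer for 30 min at room temperature, then washed, crosslinked in 0.1% formaldehyde, proximity-ligated with BsaI/T4 ligase (1 h, 37 °C), PCR-amplified and sequenced on an Illumina NextSeq500. Binding signal is the read frequency of each hexamer for a given factor divided by its frequency in the tag-only sample.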

The target in another assay is ETV5 (Homo sapiens, UniProt P41161 1-510). Conditions: protein: recombinant; tags: N-terminal GST; dsDNA, one strand shown. The method in brief:
as §1

For a further assay, the target named is HSF1 (Homo sapiens, UniProt Q00613 1-529). Conditions: protein: recombinant; tags: N-terminal GST; chain copies: 3; dsDNA, one strand shown. The method in brief: as §1
Chain of HSF1 (Q00613 whole entry): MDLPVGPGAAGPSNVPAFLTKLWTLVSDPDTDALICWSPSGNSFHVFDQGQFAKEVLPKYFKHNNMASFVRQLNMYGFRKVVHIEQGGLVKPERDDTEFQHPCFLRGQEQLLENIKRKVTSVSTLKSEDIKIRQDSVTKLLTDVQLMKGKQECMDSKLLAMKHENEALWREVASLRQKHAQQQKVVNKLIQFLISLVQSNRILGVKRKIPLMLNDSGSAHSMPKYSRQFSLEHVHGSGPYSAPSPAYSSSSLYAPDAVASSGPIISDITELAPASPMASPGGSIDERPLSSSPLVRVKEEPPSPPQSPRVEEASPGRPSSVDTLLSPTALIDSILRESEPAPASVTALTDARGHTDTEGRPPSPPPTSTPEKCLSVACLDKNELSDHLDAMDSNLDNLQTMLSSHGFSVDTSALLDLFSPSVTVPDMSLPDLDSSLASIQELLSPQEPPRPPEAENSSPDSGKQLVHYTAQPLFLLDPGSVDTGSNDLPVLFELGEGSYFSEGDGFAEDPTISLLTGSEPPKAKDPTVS
A further assay has as its target T2, SPIC (Homo sapiens, UniProt Q8N5J4 1-248).
T2 sequence: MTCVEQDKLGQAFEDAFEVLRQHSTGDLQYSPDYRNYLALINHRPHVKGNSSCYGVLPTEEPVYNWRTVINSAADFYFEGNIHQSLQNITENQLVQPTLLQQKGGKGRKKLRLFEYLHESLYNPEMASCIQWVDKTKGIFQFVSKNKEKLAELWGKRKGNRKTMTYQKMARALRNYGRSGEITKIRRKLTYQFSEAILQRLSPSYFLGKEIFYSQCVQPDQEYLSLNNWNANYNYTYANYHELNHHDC
Particulars: protein: recombinant; tags: N-terminal GST; dsDNA, one strand shown. In short, it runs like this:
as §1

For another assay, the target named is ELF4 (Homo sapiens, UniProt Q99607 1-663). Conditions: protein: recombinant; tags: N-terminal GST; dsDNA, one strand shown. The method in brief: as §1
Chain of ELF4 (Q99607 whole entry): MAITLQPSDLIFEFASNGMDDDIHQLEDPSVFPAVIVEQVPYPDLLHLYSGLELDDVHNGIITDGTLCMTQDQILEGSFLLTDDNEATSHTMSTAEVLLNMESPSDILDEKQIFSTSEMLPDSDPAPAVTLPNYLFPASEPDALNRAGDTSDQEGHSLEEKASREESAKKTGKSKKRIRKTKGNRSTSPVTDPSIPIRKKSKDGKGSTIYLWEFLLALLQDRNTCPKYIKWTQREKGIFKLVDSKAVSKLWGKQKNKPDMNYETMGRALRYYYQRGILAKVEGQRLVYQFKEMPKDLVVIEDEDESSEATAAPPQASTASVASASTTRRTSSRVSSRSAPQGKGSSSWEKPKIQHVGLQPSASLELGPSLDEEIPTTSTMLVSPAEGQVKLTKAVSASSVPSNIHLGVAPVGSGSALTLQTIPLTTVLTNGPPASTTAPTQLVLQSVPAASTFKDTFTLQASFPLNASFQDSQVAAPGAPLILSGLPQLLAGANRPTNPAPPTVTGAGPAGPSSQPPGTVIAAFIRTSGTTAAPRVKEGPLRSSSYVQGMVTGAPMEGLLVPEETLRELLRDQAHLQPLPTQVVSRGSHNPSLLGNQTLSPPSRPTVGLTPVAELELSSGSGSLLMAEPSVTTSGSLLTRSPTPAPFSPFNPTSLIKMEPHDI
A further assay has as its target T3, ELK4 (Homo sapiens, UniProt P28324-2 1-405).
T3 sequence: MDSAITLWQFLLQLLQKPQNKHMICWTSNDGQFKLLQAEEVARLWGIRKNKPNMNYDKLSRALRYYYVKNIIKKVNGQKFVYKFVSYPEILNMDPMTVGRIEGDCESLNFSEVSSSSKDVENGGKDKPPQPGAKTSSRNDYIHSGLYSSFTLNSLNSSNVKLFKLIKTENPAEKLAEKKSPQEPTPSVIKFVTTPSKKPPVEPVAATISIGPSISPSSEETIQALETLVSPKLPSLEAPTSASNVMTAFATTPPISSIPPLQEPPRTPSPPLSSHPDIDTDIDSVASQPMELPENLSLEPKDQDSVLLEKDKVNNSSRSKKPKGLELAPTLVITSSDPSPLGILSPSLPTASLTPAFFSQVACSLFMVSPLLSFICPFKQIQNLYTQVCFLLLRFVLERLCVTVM
Conditions: protein: recombinant; tags: N-terminal GST; dsDNA, one strand shown. In short, it runs like this: as §1

For another assay, the target named is T4, ETV2 (Homo sapiens, UniProt O00321 1-342).
T4 sequence: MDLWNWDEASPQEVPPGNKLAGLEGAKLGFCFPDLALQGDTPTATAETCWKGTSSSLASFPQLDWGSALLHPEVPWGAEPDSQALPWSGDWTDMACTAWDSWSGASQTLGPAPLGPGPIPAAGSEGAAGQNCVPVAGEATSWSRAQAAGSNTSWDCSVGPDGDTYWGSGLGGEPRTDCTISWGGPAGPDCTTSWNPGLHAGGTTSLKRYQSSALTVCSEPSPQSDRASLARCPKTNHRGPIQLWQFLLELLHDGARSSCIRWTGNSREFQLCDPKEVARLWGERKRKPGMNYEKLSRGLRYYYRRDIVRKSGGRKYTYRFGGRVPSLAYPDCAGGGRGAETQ
Particulars: protein: recombinant; tags: N-terminal GST; dsDNA, one strand shown. In short, it runs like this:
as §1

The next assay has as its target T5, ELF3 (Homo sapiens, UniProt P78545 1-371).
T5 sequence: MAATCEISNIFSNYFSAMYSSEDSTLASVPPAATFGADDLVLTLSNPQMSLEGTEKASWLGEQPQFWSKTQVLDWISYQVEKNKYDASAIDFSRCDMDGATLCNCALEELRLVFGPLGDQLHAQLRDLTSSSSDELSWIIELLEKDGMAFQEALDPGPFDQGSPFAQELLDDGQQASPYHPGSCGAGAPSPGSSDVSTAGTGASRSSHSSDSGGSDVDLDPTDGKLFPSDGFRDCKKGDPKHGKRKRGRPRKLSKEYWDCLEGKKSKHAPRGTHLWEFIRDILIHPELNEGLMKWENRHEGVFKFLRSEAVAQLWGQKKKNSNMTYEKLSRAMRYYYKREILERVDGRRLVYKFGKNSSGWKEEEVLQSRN
Conditions: protein: recombinant; tags: N-terminal GST; dsDNA, one strand shown. In short, it runs like this: as §1

The target of the next assay is CRX (Homo sapiens, UniProt O43186 1-299). Conditions: protein: recombinant; tags: N-terminal GST; dsDNA, one strand shown. In short, it runs like this:
as §1

In a further assay the target is ETV1 (Homo sapiens, UniProt P50549 1-477). Conditions: protein: recombinant; tags: N-terminal GST; dsDNA, one strand shown. The method in brief: as §1
Chain of ETV1 (P50549 whole entry): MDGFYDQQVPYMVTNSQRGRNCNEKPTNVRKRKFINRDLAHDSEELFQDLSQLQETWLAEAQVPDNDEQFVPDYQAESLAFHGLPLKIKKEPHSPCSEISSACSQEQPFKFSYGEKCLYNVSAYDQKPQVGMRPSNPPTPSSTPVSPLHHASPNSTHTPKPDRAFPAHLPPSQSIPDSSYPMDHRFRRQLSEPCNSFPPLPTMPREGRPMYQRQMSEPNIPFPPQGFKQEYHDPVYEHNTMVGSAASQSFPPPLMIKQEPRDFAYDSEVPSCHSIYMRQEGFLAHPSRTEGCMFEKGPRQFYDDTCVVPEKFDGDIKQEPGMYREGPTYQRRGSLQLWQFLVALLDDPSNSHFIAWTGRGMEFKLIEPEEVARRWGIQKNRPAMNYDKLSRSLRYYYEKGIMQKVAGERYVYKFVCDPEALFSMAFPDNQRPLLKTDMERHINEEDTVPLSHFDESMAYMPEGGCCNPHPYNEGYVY
The next assay has as its target T6, ERF (Homo sapiens, UniProt P50548 1-548).
T6 sequence: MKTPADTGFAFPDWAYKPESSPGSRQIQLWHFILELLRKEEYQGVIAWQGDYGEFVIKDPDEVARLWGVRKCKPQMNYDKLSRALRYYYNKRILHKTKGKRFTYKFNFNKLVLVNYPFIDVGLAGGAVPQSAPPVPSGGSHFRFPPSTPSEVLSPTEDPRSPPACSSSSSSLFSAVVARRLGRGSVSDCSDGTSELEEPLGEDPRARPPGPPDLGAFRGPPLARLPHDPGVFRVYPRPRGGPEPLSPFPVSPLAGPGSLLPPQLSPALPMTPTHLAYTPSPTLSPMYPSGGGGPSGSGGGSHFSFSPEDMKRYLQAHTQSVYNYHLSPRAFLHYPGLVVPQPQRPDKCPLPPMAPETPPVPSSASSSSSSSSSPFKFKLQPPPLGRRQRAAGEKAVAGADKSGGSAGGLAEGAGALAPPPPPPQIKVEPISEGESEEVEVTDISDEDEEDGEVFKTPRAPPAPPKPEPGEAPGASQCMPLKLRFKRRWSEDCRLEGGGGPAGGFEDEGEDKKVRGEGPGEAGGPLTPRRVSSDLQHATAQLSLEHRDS
Conditions: protein: recombinant; tags: N-terminal GST; dsDNA, one strand shown. The method in brief: as §1

Another assay addresses T7, ETV3L (Homo sapiens, UniProt Q6ZN32 1-361).
T7 sequence: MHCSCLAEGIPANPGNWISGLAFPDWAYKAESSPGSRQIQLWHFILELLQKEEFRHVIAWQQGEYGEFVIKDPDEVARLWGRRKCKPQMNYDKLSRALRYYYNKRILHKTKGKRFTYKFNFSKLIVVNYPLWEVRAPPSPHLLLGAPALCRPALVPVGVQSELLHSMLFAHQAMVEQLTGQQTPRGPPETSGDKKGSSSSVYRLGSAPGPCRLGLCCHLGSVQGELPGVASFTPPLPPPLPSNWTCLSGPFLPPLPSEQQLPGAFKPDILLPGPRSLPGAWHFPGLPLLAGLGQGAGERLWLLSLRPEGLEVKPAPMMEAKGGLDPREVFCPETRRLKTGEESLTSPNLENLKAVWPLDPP
Conditions: protein: recombinant; tags: N-terminal GST; dsDNA, one strand shown. In short, it runs like this:
as §1

The next assay addresses T8, ETS2 (Homo sapiens, UniProt P15036 1-469).
T8 sequence: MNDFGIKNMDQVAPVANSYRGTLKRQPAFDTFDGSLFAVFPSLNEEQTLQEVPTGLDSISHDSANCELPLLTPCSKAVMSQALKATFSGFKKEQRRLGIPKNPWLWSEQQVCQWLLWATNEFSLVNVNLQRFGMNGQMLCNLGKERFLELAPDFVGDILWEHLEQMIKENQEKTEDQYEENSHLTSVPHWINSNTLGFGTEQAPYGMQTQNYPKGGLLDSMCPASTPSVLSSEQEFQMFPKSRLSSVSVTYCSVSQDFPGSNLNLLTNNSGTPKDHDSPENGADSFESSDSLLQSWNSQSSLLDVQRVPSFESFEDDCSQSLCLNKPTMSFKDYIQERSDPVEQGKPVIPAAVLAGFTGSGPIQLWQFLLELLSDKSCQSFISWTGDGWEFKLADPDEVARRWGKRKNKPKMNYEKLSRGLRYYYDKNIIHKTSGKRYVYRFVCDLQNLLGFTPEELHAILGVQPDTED
Particulars: protein: recombinant; tags: N-terminal GST; dsDNA, one strand shown. The method in brief:
as §1

The next assay deals with T9, SPDEF (Homo sapiens, UniProt O95238 1-335).
T9 sequence: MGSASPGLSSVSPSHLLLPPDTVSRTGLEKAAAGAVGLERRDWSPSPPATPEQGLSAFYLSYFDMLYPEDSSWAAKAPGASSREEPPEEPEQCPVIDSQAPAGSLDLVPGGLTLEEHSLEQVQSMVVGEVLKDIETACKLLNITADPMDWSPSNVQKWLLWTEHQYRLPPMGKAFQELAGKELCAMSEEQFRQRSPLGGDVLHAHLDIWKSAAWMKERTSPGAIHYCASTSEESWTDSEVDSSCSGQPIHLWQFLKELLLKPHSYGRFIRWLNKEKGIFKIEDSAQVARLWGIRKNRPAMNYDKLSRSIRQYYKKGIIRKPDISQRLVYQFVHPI
Particulars: protein: recombinant; tags: N-terminal GST; dsDNA, one strand shown. In short, it runs like this:
as §1

A further assay addresses T10, ETV7 (Homo sapiens, UniProt Q9Y603 1-341).
T10 sequence: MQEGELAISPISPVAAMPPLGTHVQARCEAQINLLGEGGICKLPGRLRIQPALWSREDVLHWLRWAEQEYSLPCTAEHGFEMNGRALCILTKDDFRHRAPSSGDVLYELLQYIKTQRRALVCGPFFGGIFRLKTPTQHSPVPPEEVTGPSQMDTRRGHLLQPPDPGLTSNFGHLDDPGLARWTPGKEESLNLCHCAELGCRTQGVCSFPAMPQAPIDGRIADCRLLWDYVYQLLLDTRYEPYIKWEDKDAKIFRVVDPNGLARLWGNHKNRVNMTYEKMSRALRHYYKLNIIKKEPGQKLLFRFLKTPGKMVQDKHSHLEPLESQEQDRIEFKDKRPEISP
Conditions: protein: recombinant; tags: N-terminal GST; dsDNA, one strand shown. In short, it runs like this:
as §1

The target in another assay is T11, ELF5 (Homo sapiens, UniProt Q9UKW6-2 1-255).
T11 sequence: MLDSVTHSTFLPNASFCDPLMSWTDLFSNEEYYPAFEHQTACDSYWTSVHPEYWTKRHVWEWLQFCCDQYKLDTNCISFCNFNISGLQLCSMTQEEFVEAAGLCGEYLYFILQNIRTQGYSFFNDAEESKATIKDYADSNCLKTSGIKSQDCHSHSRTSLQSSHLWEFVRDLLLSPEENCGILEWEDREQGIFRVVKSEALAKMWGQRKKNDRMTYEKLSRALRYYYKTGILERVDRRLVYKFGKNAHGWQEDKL
Conditions: protein: recombinant; tags: N-terminal GST; dsDNA, one strand shown. In short, it runs like this: as §1

The target in the next assay is T12, ETV3 (Homo sapiens, UniProt P41162-2 1-143).
T12 sequence: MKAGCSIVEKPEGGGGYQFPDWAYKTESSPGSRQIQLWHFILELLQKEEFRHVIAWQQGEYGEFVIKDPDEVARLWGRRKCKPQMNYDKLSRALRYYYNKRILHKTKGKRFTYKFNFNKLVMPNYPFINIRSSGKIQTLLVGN
Particulars: protein: recombinant; tags: N-terminal GST; dsDNA, one strand shown. The method in brief:
as §1

Another assay concerns the target ETV6 (Homo sapiens, UniProt P41212 1-452). Conditions: protein: recombinant; tags: N-terminal GST; dsDNA, one strand shown. The method in brief: as §1

Chain of ETV5 (P41161 whole entry): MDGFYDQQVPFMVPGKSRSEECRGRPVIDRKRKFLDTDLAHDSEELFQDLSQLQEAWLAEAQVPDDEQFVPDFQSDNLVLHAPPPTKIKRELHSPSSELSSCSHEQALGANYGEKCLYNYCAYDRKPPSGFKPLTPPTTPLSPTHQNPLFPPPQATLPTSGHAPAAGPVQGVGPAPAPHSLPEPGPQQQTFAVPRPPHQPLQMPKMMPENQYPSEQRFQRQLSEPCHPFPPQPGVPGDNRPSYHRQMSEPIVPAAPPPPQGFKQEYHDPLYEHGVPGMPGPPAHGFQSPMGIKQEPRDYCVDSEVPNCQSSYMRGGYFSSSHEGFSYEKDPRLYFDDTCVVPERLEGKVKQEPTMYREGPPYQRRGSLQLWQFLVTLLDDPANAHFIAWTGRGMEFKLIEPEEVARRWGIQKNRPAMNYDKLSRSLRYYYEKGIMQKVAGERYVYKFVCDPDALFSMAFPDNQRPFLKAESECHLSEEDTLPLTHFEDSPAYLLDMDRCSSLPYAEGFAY
Chain of ETV6 (P41212 whole entry): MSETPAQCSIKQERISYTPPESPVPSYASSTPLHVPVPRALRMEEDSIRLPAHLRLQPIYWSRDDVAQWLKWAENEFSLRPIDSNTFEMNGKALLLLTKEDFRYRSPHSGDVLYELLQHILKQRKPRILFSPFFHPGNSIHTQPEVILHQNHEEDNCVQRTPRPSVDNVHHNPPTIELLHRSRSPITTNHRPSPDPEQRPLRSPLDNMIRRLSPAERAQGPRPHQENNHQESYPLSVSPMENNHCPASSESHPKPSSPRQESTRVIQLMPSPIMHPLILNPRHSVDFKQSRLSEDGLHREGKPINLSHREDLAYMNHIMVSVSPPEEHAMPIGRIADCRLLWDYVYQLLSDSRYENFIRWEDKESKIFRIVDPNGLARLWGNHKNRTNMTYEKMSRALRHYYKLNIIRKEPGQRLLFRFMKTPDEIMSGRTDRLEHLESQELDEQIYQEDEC
Chain of CRX (O43186 whole entry): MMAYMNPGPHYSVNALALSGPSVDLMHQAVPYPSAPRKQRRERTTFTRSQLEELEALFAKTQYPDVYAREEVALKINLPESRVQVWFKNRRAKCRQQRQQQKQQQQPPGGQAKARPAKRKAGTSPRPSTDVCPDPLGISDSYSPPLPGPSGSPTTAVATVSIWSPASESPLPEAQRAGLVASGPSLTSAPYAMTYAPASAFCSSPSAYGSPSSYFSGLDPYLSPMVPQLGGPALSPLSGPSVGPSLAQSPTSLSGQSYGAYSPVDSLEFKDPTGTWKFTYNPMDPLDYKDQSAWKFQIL

ATAGTA: the binding signal with FEV was 1.16 fold enrichment (6-mer frequency, TF over GST control); in the assay with ETV5 it was 1.18 fold enrichment (6-mer frequency, TF over GST control); with HSF1, 1.16 fold enrichment (6-mer frequency, TF over GST control); with SPIC, 1.29 fold enrichment (6-mer frequency, TF over GST control); in the assay with ELF4, 1.16 fold enrichment (6-mer frequency, TF over GST control); with ELK4 it was 1.24 fold enrichment (6-mer frequency, TF over GST control). For the same sequence, the binding signal with ETV2 was 1.34 fold enrichment (6-mer frequency, TF over GST control); in the assay with ELF3, 1.2 fold enrichment (6-mer frequency, TF over GST control); in the assay with CRX, 1.24 fold enrichment (6-mer frequency, TF over GST control); in the assay with ETV1, 1.13 fold enrichment (6-mer frequency, TF over GST control); with ERF, 1.23 fold enrichment (6-mer frequency, TF over GST control); in the assay with ETV3L, 1.11 fold enrichment (6-mer frequency, TF over GST control). For the same sequence, the binding signal with ETS2 is 1.06 fold enrichment (6-mer frequency, TF over GST control); with SPDEF, 1.07 fold enrichment (6-mer frequency, TF over GST control); in the assay with ETV7, 1.3 fold enrichment (6-mer frequency, TF over GST control); in the assay with ELF5, 1.13 fold enrichment (6-mer frequency, TF over GST control); with ETV3 it was 1.15 fold enrichment (6-mer frequency, TF over GST control); in the assay with ETV6 it was 1.25 fold enrichment (6-mer frequency, TF over GST control).
